Source: ChEMBL document CHEMBL3988442, “University of Dundee, Small-Polar-MMV Screening Library” (2021)

Experiments:
[1] = target: T1, Aspartate--tRNA(Asp/Asn) ligase (Mycobacterium tuberculosis (strain ATCC 25618 / H37Rv)) (UniProt P9WFW3); test: Assay for Asp RNA synthetase-1 from Mycobacterium tuberculosis; format: functional; set-up: scale not given: direction of the effect not stated beside the values; settings: 30 µM; further: in the data most compounds retested in dose-response had high values
T1 sequence (whole entry): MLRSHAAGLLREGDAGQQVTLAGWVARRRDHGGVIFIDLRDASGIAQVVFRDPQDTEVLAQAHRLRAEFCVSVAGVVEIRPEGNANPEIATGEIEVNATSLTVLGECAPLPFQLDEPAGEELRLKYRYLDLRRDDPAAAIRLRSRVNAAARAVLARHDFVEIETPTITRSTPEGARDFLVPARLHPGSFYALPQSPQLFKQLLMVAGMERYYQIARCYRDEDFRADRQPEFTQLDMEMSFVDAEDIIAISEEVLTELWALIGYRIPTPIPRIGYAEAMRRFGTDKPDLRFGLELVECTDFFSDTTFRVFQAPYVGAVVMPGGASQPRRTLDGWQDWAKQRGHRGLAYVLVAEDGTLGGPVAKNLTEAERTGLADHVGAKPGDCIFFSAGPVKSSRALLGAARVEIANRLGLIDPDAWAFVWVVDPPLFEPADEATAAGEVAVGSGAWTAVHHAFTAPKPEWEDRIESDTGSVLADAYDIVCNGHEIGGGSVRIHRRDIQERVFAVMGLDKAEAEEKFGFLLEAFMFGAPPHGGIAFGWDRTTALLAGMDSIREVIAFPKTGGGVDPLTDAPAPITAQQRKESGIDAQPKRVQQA

[2] = target: Shiga toxin 2 (Escherichia coli O157:H7) (UniProt P09385+P09386); test: E. coli 0.157:H7 Shiga Toxin SOP - stx2 screening assay; format: functional; set-up: scale not given: direction of the effect not stated beside the values; settings: 30 µM

Row | SMILES | Percent Effect [1] | Percent Effect [2]
1 | CC(=O)NC(C)c1ccc(OCC2CC2)c(F)c1 (stereo not given) | 0.15% | 4.12%
2 | Cc1nc(CN2CCN(Cc3ccoc3)Cc3cccnc32)cs1 | 4.04% | -1.98%
3 | O=C1NC2(CCN(C(=O)Cc3ccsc3)CC2)CC1c1ccncc1 (stereo not given) | 1.5% | -5.98%
4 | COc1ccc(C(=O)N2C[C@@H](C(=O)O)[C@H](c3ccccc3C)C2)c(O)c1 | 8.11% | 0.95%
5 | CC(C)CCN1CCC2(CC1)CN(C(=O)c1cnccn1)CCO2 | -0.349% | -0.912%
6 | Cc1ccc2c(c1)CN(C(=O)C1CCCCC1)C(CN(C)C)CO2 (stereo not given) | 1.26% | 2.56%
7 | Cc1cccc(-c2ccc(C(=O)NCCN(C)C3CC3)c(=O)[nH]2)c1 | 4.25% | 19.3%
8 | CC(C)c1nn(C)c(Cl)c1CNCc1ccc2c(c1)OCCO2 | 5.79% | 32.9%
9 | Cc1nc(CNC(C)c2ccc(OCC(=O)NC3CC3)cc2)cs1 (stereo not given) | 2.43% | -66.5%
10 | CCN1CC2(CC1=O)CN(Cc1cccs1)CCN(C(=O)C(C)C)C2 (stereo not given) | -0.746% | 0.818%
11 | CC(C)N1CCc2c(C#N)c(NCc3ccco3)n3cnnc3c2C1 | 3.86% | -4.38%
12 | CN(C)S(=O)(=O)N1CCCC(c2cccc(Cc3ccccc3)n2)C1 (stereo not given) | 2.78% | 67.3%
13 | CCOc1nnc(CN(C)CC2CCCN2c2cccnn2)s1 (stereo not given) | -1.14% | -14.4%
14 | CC(C)NC(=O)N1CCN(S(=O)(=O)C2CC2)CC2(CNC(=O)C2)C1 (stereo not given) | -2.4% | -12.6%
15 | COc1ccc(NC(=O)c2ccc(-n3ncc(C#N)c3N)cc2)cn1 | 1.4% | -48.1%
16 | C[S+]([O-])c1nncn1CC(=O)c1ccc2c(c1)CCO2 (stereo not given) | 3.29% | -38.1%
17 | Cc1cc(C)n(C2CN(CC(=O)N(C)Cc3ccc(C)o3)C2)n1 | -0.898% | 0.889%
18 | Cc1occc1C(=O)N1CCO[C@H]2[C@@H](Oc3ccccn3)CC[C@@H]21 | -0.28% | -16.2%
19 | Cc1ccc2c(n1)N(CCN(C)C)CCN(C(=O)c1ccc[nH]1)C2 | 8.78% | -14.6%
20 | Cc1noc(C)c1CN(C)CCC(=O)N1CCc2sccc2C1 | 5.92% | -16%
21 | COc1ccc(CN2CCc3nc(C4CCCCN4C)ncc3C2)cc1 (stereo not given) | 3.22% | -19.9%
22 | NC(=O)C1CCN(C(=O)NCc2ccccc2Cn2cncn2)CC1 | 2.04% | 1.76%
23 | O=C(c1ccccc1OCC1CC1)N1CCCC(n2ccnc2)C1 (stereo not given) | 6.48% | -13.9%
24 | Cc1nn(CC(C)C)c(N(C)C)c1CNCc1cccnc1N(C)C | 0.161% | 24.5%
25 | NC(=O)NCC1CCCCN1C(=O)c1cccc(C(F)(F)F)c1 (stereo not given) | 2.58% | 11.1%

Row | SMILES | Percent Effect [1] | Percent Effect [2]
26 | COc1ccc(C(=O)N2CCC(Nc3cccnn3)CC2)c(OC)c1 | -0.568% | 8.84%
27 | Cc1cc(C(=O)NCC(C)N2CCc3ccccc32)no1 (stereo not given) | -0.278% | -26.5%
28 | CC(C)c1nnc2ccc(N3CCC(C(=O)Nc4nccs4)CC3)nn12 | -2.93% | -32.8%
29 | Cc1cccc(CCC(=O)N2CCCC(c3cc(C(N)=O)[nH]n3)C2)c1 (stereo not given) | -0.161% | -10.2%
30 | CC(C)(O)CN1CCN(C(=O)c2cc3ccccc3c(=O)[nH]2)CC1 | -2.19% | -6.56%
31 | O=C(NC(Cc1ccsc1)c1nccs1)C1CCOCC1 (stereo not given) | 1.44% | 15.3%
32 | Cn1cnnc1C1CCCN(C(=O)c2ccccc2Cl)C1 (stereo not given) | 1.15% | 22.4%
33 | O=C(NC1(c2cccc(F)c2)CCOCC1)c1ccoc1 | 2.05% | -19.4%
34 | CC(=O)N1CCCC1c1nccnc1Nc1cccc(C)n1 (stereo not given) | 1.07% | -5.74%
35 | CCOC(=O)CNC(=O)N1CCN(c2ncccn2)CC1 | 4.73% | -21.7%
36 | CC(C)c1ccc(-c2nnn(CCNS(C)(=O)=O)n2)cc1 | -1.05% | -43.9%
37 | COCc1cnc2n1CCN(Cc1cccnc1)C2C (stereo not given) | 4.46% | -10.3%
38 | Cc1cnc2n(c1=O)C(CC(=O)NCc1cc(-c3cccs3)on1)CS2 (stereo not given) | 1.62% | -30.9%
39 | CC(C)c1nn(C)c(N(C)C)c1CNCc1ccc2c(c1)OCO2 | -1.77% | 30.6%
40 | Clc1ccccc1C1(c2ccnc(-c3ccncc3)n2)CCNCC1 | 0.832% | -43.2%
41 | Cc1cc(C2CCCN(C(=O)c3c(C)nn4cccnc34)C2)n[nH]1 (stereo not given) | -6.19% | 7.06%
42 | Cc1nc(N2CCCC2)nc2c1CCN(C(=O)C1CCCC1)CC2 | 0.726% | -9.64%
43 | O=C(NCc1ccccc1CN1CCC(O)CC1)Nc1ccncc1 | -0.167% | -42%
44 | Cc1cc(C)n2cc(CN3CCCC3Cn3nc(C)nc3C)nc2n1 (stereo not given) | -2.84% | 5.36%
45 | CCc1cnc(CN(C(C)=O)C2CCN(CCS(C)(=O)=O)C2)o1 (stereo not given) | -3.9% | -0.798%
46 | CC(C)Cc1noc(CN2CCN(c3nccs3)CC2)n1 | -4.73% | 11.6%
47 | COc1ccc(C2CC(=O)Nc3c2nc2n3CCCC2)cc1OC (stereo not given) | 0.342% | 0.28%
48 | Cc1ccsc1C(=O)NCCCn1nc2ccccn2c1=O | 1.69% | 16.8%
49 | CCC(C)(NCC(=O)N(c1ccccc1)C(C)C)c1nc(C)cs1 (stereo not given) | 1.2% | -25.8%
50 | O=C(NCCCNc1ccccc1)c1scnc1Cl | -0.926% | -10.4%
